High-throughput results (PubChem BioAssay)
SMN2 splice up = increases expression of the SMN2 splice variant | AID 1458 | hit rate 2.8% among 210,000 | HEK293 SMN2-luciferase splicing reporter, luminescence, 30-36 h | Potency, µM (series often up to 46.1 µM), for the others: at the highest dose activity change, positive = activation, usual class: activators; note: % of control where 0% means no effect; nearly all actives have a fitted effect of over 55% in size
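HEK293 cells carry an SMN2 minigene-luciferase reporter in which exon 7 inclusion puts luciferase in frame. Cells were seeded at 2000 cells/well, attached for 10-12 hours, then exposed to compounds for 30-36 hours at 37C before ONE-Glo luminescence.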
NPC1 promoter act = NPC1 promoter activation; Potency, µM (series often up to 9.22 µM), for inactives: top-dose activation, usual class: activators; AID 485313; hit rate 2.4% among 320,000; Huh7 NPC1 promoter luciferase reporter, 24 h; note: % of control where 0% means no effect; nearly all actives have a fitted effect of over 60% in size
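Huh7 cells stably carrying NPC1 promoter–luciferase, plated in Opti-MEM with 10% FBS for 2 h, were exposed to compound in DMSO for 24 h at 37 °C; luciferase reagent was added for 10 min and luminescence read.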
FLuc modulator = counter-screen for miR-21 project: firefly luciferase inhibitors or activators | Potency, µM (doses to about 57.5 µM), for inactives: top-dose activity change, negative = inhibition, actives largely listed as inhibitors | purified FLuc, Km substrates, luminescence inhibition | P08659 | hit rate 6.9% among 360,000;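 note: plate controls were vehicle for no effect and reference inhibitor for full effect; nearly all actives have a fitted effect of over 55% in size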
Target sequence (P08659 whole entry, looked up): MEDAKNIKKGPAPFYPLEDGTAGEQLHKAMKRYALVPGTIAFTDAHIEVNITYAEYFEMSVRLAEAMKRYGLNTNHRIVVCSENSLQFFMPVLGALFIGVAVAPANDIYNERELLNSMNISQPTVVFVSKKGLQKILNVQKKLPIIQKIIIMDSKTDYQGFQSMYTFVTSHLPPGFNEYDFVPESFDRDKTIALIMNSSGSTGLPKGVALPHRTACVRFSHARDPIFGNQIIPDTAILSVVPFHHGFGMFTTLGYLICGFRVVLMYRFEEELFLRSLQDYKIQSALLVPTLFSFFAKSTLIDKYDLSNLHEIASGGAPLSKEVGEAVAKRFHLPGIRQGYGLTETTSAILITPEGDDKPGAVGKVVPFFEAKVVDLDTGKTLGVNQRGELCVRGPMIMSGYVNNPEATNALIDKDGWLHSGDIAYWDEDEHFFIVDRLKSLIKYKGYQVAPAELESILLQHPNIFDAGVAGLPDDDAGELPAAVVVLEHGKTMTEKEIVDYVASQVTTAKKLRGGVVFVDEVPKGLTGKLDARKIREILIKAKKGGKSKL
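Purified P. pyralis luciferase (10nM final) with 10uM D-luciferin and 10uM ATP (Km levels) in 50mM Tris acetate pH 7.5, 10mM Mg acetate, 0.01% Tween-20, 0.05% BSA; qHTS 6-point titration, ~60 µM downward; luminescence read.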
Rab9 promoter act = Rab9 promoter activation; Huh7 Rab9 promoter-luciferase reporter, luminescence, 24 h; Potency, µM (series often up to 9.22 µM), for the others: at the top dose activation, negative = inhibition, usual class: activators; hit rate 2.8% among 320,000; note: % of control where 0% means no effect; nearly all actives have a fitted effect of over 60% in size
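Huh7 reporter line, Rab9 promoter upstream of luciferase. Compound exposure 24 h at 37 °C in reduced-serum medium with 10% FBS. Read-out: luminescence.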
KinaseGlo FLuc = counter-screen: inhibitors of Kinase-Glo firefly luciferase | Q27757 | Kinase-Glo luciferase, ATP luminescence, 8 min | Potency, µM (doses to about 38.3 µM), inactives show at the highest dose activity change, negative = inhibition, most hits filed as inhibitors | hit rate 0.28% among 200,000; note: % is set by controls: 0 for no effect and ±100 for the full control effect; nearly all actives have a fitted effect of over 60% in size
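Light output from Kinase-Glo luciferase with luciferin and 10 uM ATP in 50 mM imidazole pH 7.2, KCl, MgCl2, Tween 20, BSA; compound pin-delivered, 8-min ambient incubation, then luminescence read.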
An asterisk follows results filed as active; [ ] = another dose, or the depositor's remark. In the library only some 7.3% were active in any assay of this set; here they are far more common. Calls come from the whole dose curve; as a rule, active = well fitted curve in the direction sought with a large enough effect; inconclusive = small, poorly fitted or top-dose-only effect, or another doubt; inactive = no such curve, though single readings can be large; an effect the other way counts as inactive or inconclusive. Potency is the fitted concentration of half-maximal effect.

Results for CCN1C(=O)/C(=C2/C=Cc3ccccc3N2C)OC1=S ?
SMN2 splice up: inconclusive; NPC1 promoter act: 2.5µM*; FLuc modulator: inconclusive; Rab9 promoter act: 3.5µM*; KinaseGlo FLuc: -4%

Results for O=C(NC1CCCCC1)c1ccccc1NC(=S)NC(=O)C1CCC1 ?
SMN2 splice up: 12%; NPC1 promoter act: 0%; FLuc modulator: -2%; Rab9 promoter act: -6%; KinaseGlo FLuc: 6%

Results for COc1cc(/C=C/C(=O)Nc2ccc3[nH]c(=O)[nH]c3c2)cc(OC)c1OC ?
SMN2 splice up: 23%; NPC1 promoter act: 3%; FLuc modulator: inconclusive; Rab9 promoter act: 0%; KinaseGlo FLuc: 2%

What do the screens show for `CS(=O)(=O)Nc1cccc(C2=NN(S(C)(=O)=O)C(c3ccc4c(c3)OCO4)C2)c1` (stereo not given)?
SMN2 splice up: 11µM*; NPC1 promoter act: 17%; FLuc modulator: 17µM*; Rab9 promoter act: inconclusive; KinaseGlo FLuc: -2%

What do the screens show for `Cc1cc2oc(C(=O)Nc3ccc(S(=O)(=O)N(C)c4ccccc4)cc3)cc(=O)c2cc1C`?
SMN2 splice up: -7%; FLuc modulator: 0%

How did Cc1cc(NC(=O)NC(=O)c2ccccc2F)no1 do in these assays?
NPC1 promoter act: inconclusive; FLuc modulator: inconclusive; Rab9 promoter act: 3.5µM*

Results for O=C(COc1ccccc1)Nc1nc2c(s1)CCCC2 ?
NPC1 promoter act: inconclusive; FLuc modulator: 13µM*; Rab9 promoter act: inconclusive

Results for O=C(CCN1C(=O)S/C(=C\c2ccc(Cl)cc2)C1=O)Nc1ccc(C(=O)O)cc1 ?
NPC1 promoter act: -5%; FLuc modulator: 15µM*; Rab9 promoter act: 30%

Results for Cc1nc2c(N=Nc3ccccc3F)c(N)nn2c(N)c1C#N ?
SMN2 splice up: 11%; NPC1 promoter act: inconclusive; FLuc modulator: inconclusive; Rab9 promoter act: inconclusive; KinaseGlo FLuc: 1%

Results for O=C(COc1ccc(Br)cc1)N1CCc2ccccc21 ?
NPC1 promoter act: inconclusive; FLuc modulator: 9.5µM*; Rab9 promoter act: 2.8µM*

Results for COc1ccc(Cl)cc1NC(=O)CSC1=Nc2ccccc2C2=NC(CC(=O)NC3CCCCC3)C(=O)N12 (stereo not given) ?
SMN2 splice up: -9%; FLuc modulator: -3%

How did O=C(Nc1cccs1)Nc1ccc(F)cc1F do in these assays?
SMN2 splice up: 10%; NPC1 promoter act: 25%; FLuc modulator: inconclusive; Rab9 promoter act: inconclusive; KinaseGlo FLuc: 0%

What do the screens show for `COc1ccc(/C=N/Nc2cc(C)nc3ccc(OC)cc23)c(OC)c1`?
NPC1 promoter act: -2%; FLuc modulator: 21µM*; Rab9 promoter act: 3%

Results for C/C(=N/N=C/c1ccc(N(C)C)cc1)c1ccccc1 ?
SMN2 splice up: 0.5µM*; NPC1 promoter act: 0.28µM*; FLuc modulator: 0.17µM*; Rab9 promoter act: 0.11µM*; KinaseGlo FLuc: 8.9µM*

How did COc1ccccc1/C=C/C(=O)Nc1cccc(S(=O)(=O)NC2=NCCCCC2)c1 do in these assays?
SMN2 splice up: 3%; NPC1 promoter act: -5%; FLuc modulator: 19µM*; Rab9 promoter act: 2%; KinaseGlo FLuc: 0%

How did Cc1ccc(C)c(N2CCN(CCCNC(=O)C3COc4ccccc4C3)CC2)c1 (stereo not given) do in these assays?
FLuc modulator: -5%

Results for O=C(Nc1ccccc1)Nc1nnc(-c2ccccc2)o1 ?
SMN2 splice up: 6%; NPC1 promoter act: 27%; FLuc modulator: inconclusive; Rab9 promoter act: 16%; KinaseGlo FLuc: 2%

What do the screens show for `O=C1Nc2c(c(=O)[nH]c(=O)n2-c2ccc(Cl)cc2)C1(NS(=O)(=O)c1ccccc1)C(F)(F)F` (stereo not given)?
SMN2 splice up: 21%; FLuc modulator: -16%

What do the screens show for `Fc1cccc(/C=N/Nc2nccnc2Cl)c1`?
NPC1 promoter act: inconclusive; FLuc modulator: 21µM*; Rab9 promoter act: inconclusive

How did Cc1occc1C(=O)N/N=C/C(Br)=C\c1ccccc1 do in these assays?
NPC1 promoter act: 2.5µM*; FLuc modulator: 2.1µM*; Rab9 promoter act: 0.89µM*

How did Cc1ccc(S(=O)(=O)n2nc(-c3ccco3)nc2NCc2ccccc2Cl)cc1 do in these assays?
SMN2 splice up: inconclusive; FLuc modulator: -9%

How did CCc1ccccc1NC(=O)CN1C(=O)c2cccnc2Oc2ccc(Cl)cc21 do in these assays?
FLuc modulator: -8%

Results for O=C(Nc1ccc(OC(F)(F)F)cc1)C1=NCCN1 ?
SMN2 splice up: 2%; NPC1 promoter act: inconclusive; FLuc modulator: 6.7µM*; Rab9 promoter act: 2%; KinaseGlo FLuc: -6%

Results for CCOc1ccc(/C=C2\SC(=S)N(CCC(=O)Nc3ccc(C(=O)O)cc3)C2=O)cc1 ?
NPC1 promoter act: 3%; FLuc modulator: 2.7µM*; Rab9 promoter act: -8%

What do the screens show for `Cc1cc(C)c2nc(SCC(=O)Nc3cc(C)on3)c(C#N)cc2c1`?
NPC1 promoter act: 2%; FLuc modulator: -14%; Rab9 promoter act: 4%

Results for CCc1cc(C(=O)NNC(=S)Nc2cc(C)ccc2C)cs1 ?
SMN2 splice up: -26%; NPC1 promoter act: 10%; FLuc modulator: -12%; Rab9 promoter act: 2%; KinaseGlo FLuc: 2%

What do the screens show for `COc1cccc(C(=O)Nc2ccccc2-c2nnc(-c3cccc(OC)c3)o2)c1`?
SMN2 splice up: 3%; FLuc modulator: 2.7µM*

What do the screens show for `CC(=O)Nc1cccc(NC(=O)c2ccc3[nH]c(C)c(C)c3c2)c1`?
NPC1 promoter act: 1%; FLuc modulator: 11µM*; Rab9 promoter act: 27%

What do the screens show for `O=C(Nc1cccc(NC(=O)c2cccs2)c1)c1ccc(F)cc1`?
NPC1 promoter act: 0%; FLuc modulator: 21µM*; Rab9 promoter act: -4%[1.84 µM]

How did CCOc1ccc(C(CC(=O)O)NC(=O)COc2ccccc2OC)cc1OC (stereo not given) do in these assays?
SMN2 splice up: 22µM*; NPC1 promoter act: -2%; FLuc modulator: -7%; Rab9 promoter act: -6%; KinaseGlo FLuc: -1%

What do the screens show for `CCN1C(=O)c2ccc(-c3nc4ccccc4c(=O)o3)cc2C1=O`?
NPC1 promoter act: -2%; FLuc modulator: -11%; Rab9 promoter act: 5%

What do the screens show for `COc1ccccc1-c1nc(COc2ccc(Cl)cc2Cl)no1`?
NPC1 promoter act: 3.5µM*; FLuc modulator: 8.5µM*; Rab9 promoter act: 4µM*

How did CN(C)CCCN(C(=O)c1sc2ccccc2c1Cl)c1nc2ccc(F)cc2s1 do in these assays?
SMN2 splice up: 18µM*; NPC1 promoter act: -2%; FLuc modulator: 4.8µM*; Rab9 promoter act: -4%; KinaseGlo FLuc: 1%

How did CCc1ccc(S(=O)(=O)Nc2cccc(-c3ccc(N4CCCCC4)nn3)c2)s1 do in these assays?
FLuc modulator: 2.7µM*

Results for Cc1ccccc1NC(=O)c1c(NC(=O)c2ccncc2)sc2c1CCC(C(C)(C)C)C2 (stereo not given) ?
SMN2 splice up: -13%; FLuc modulator: inconclusive

What do the screens show for `COc1ccc(-n2ncc3c(N4CCCCC4)ncnc32)cc1`?
SMN2 splice up: -111%; NPC1 promoter act: -17%; FLuc modulator: 0.17µM*; Rab9 promoter act: inconclusive; KinaseGlo FLuc: inconclusive

What do the screens show for `Cc1ccccc1C(=O)O/N=C(\N)c1ccccc1`?
NPC1 promoter act: 3.5µM*; FLuc modulator: 0.17µM*; Rab9 promoter act: 0.79µM*
